In PubChem BioAssay AID1159580 (chemical genetic matrix, 2015):
“And” between values parts separate entries of the source, which are not always exact repeats. Identical values can stand only once. Among all 5,500 compounds or so, about 2,000 (36%) were called active. Inconclusive results (about 18%) are left out. No stated cut-off is given here; in the data, active means normalized growth mostly below about 0.91 (no sharp cut-off); inconclusive means no clear call, values can overlap the other calls; inactive means mostly above about 0.92. Some of the results follow.

Assay: chemical genetic growth profiling, strain panel (AID 1159580);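 further: tested at 20 µM; growth read once vehicle control cultures reached saturation at 30 °C; 1 = growth at the plate median or of vehicle wells; lower values mean less growth of the strain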
Conditions: S. cerevisiae deletion strains, growth OD

Measured: normalized growth

CNC(C)(C)Cc1ccccc1
inactive: locus YAL013W, strain DEP1, active compounds read low 1.01 | locus YAL021C, strain ccr4, active compounds read low 0.997 | locus YAL026C, strain drs2, active compounds read low 1.01 | locus YAL030W, strain snc1, active compounds read low 1.01 | locus YBL061C, strain skt5, active compounds read low 1.02 | locus YBR009C, strain hhf1, active compounds read low 1.02 | locus YBR021W, strain FUR4, active compounds read low 1.01 | locus YBR023C, strain chs3, active compounds read low 1.02 | locus YBR171W, strain sec66, active compounds read low 1.02 | locus YBR229C, strain ROT2, active compounds read low 1.01 | locus YBR231C, strain swc5, active compounds read low 1.02 | locus YBR279W, strain paf1, active compounds read low 1.01 | locus YCL011C, strain gbp2, active compounds read low 1.02 | locus YCL016C, strain dcc1, active compounds read low 1.02 | locus YCL029C, strain bik1, active compounds read low 1 | locus YCL061C, strain MRC1, active compounds read low 1.01 | locus YCL069W, strain vba3, active compounds read low 1.01 | locus YCR088W, strain abp1, active compounds read low 1.01 | locus YDL005C, strain med2, active compounds read low 1.02 | locus YDL035C, strain GPR1, active compounds read low 1.02 | locus YDL040C, strain nat1, active compounds read low 1.01 | locus YDL074C, strain BRE1, active compounds read low 0.988 | locus YDL101C, strain DUN1, active compounds read low 1.01 | locus YDL134C, strain PPH21, active compounds read low 1.02 | locus YDL185W, strain tfp1, active compounds read low 1.01 | locus YDL192W, strain arf1, active compounds read low 1 | locus YDR001C, strain nth1, active compounds read low 1 | locus YDR069C, strain doa4, active compounds read low 1.02 | locus YDR101C, strain arx1, active compounds read low 1.02 | locus YDR137W, strain rgp1, active compounds read low 0.958 | locus YDR150W, strain NUM1, active compounds read low 1 | locus YDR159W, strain sac3, active compounds read low 1 | locus YDR162C, strain NBP2, active compounds read low 1.02 | locus YDR195W, strain ref2 1.02 | locus YDR297W, strain sur2, active compounds read low 1.02 | locus YDR318W, strain mcm21, active compounds read low 1.02 | locus YDR334W, strain swr1, active compounds read low 0.991 | locus YDR335W, strain msn5, active compounds read low 1.01 | locus YDR388W, active compounds read low 1.01 | locus YDR392W, strain spt3, active compounds read low 1.01 | locus YDR502C, strain sam2, active compounds read low 0.993 | locus YEL003W, strain gim4, active compounds read low 1.01 | locus YEL037C, strain rad23, active compounds read low 1.01 | locus YEL061C, strain CIN8 (second series), active compounds read low 1 | locus YEL061C, strain CIN8, active compounds read low 1 | locus YER015W, strain faa2, active compounds read low 1.02 | locus YER016W, strain bim1, active compounds read low 1.01 | locus YER110C, active compounds read low 0.999 | locus YER111C, strain swi4, active compounds read low 0.988 | locus YER155C, strain BEM2 (second series), active compounds read low 0.996 | locus YER155C, strain BEM2, active compounds read low 1.01 | locus YER167W, strain BCK2, active compounds read low 1.03 | locus YFR010W, strain ubp6, active compounds read low 1.02 | locus YGL078C, strain dbp3, active compounds read low 0.998 | locus YGL086W, strain mad1, active compounds read low 0.997 | locus YGL167C, strain pmr1, active compounds read low 1.01 | locus YGL173C, strain kem1, active compounds read low 1.02 | locus YGL227W, strain vid30, active compounds read low 1.02 | locus YGL240W, strain doc1, active compounds read low 1.02 | locus YGL248W, strain PDE1, active compounds read low 0.996 | locus YGL253W, strain hxk2, active compounds read low 1.03 | locus YGR078C, strain PAC10, active compounds read low 0.994 | locus YGR135W, strain pre9, active compounds read low 1.03 | locus YGR252W, strain gcn5, active compounds read low 1 | locus YHR013C, strain ard1, active compounds read low 1.04 | locus YHR027C, strain rpn1, active compounds read low 1.02 | locus YHR030C, strain SLT2, active compounds read low 1.01 and 1.04 | locus YHR079C, strain IRE1 (second series), active compounds read low 1 | locus YHR079C, strain IRE1, active compounds read low 1.04 | locus YHR094C, strain hxt1, active compounds read low 1 | locus YHR129C, strain ARP1, active compounds read low 1.01 | locus YHR142W, strain chs7, active compounds read low 1.01 | locus YHR200W, strain rpn10, active compounds read low 1.01 | locus YIL066C, strain RNR3, active compounds read low 1 | locus YIL073C, strain SPO22, active compounds read low 1.06 | locus YIL125W, strain kgd1, active compounds read low 0.996 | locus YIR030C, strain dcg1, active compounds read low 1.01 | locus YJL092W, strain hpr5, active compounds read low 1.01 | locus YJL095W, strain BCK1 (second series), active compounds read low 1.01 | locus YJL095W, strain BCK1, active compounds read low 0.99 and 1.04 | locus YJL115W, strain asf1, active compounds read low 1.01 | locus YJL129C, strain trk1, active compounds read low 0.983 | locus YJL134W, strain LCB3, active compounds read low 1.01 | locus YJL154C, strain vps35, active compounds read low 1 | locus YJL164C, strain tpk1, active compounds read low 1.02 | locus YJL166W, strain qcr8, active compounds read low 1.02 | locus YJL168C, strain set2, active compounds read low 1 | locus YJL187C, strain SWE1 (second series), active compounds read low 0.986 | locus YJL187C, strain SWE1, active compounds read low 1.02
